Most compounds without a hit are left out; they make up all but 4.8% or so of the library.
DAX1 inh-1: DAX1 (NR0B1) inhibitors, primary screen, cell-based, HEK293, Gal4-DAX1, luciferase luminescence; AID 504766, 2011; HEK293 Gal4-DAX1 luciferase reporter; inhibition, % at 6.75 µM; 340,000 compounds, 0.99% hits;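 active means inhibition above the mean over all tested compounds plus 3 SD, cut at about 4.2% in these data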;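 further: 0% = DAX1-transfected cells with DMSO and 100% = empty-vector control cells with DMSO; inhibition shows as a rise in luminescence from relieved DAX1 repression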
hgDAF12 agonist: H. glycines DAF-12 receptor agonists, primary screen, cell-based, luminescence, HEK293, GAL4 fusion, UAS-luciferase; HEK293 GAL4-hgDAF12 UAS-luciferase reporter, agonist luminescence; normalized to butyrate control; activation, % at 6.8 µM; 370,000 compounds, 1.8% hits; AID 687014, 2013;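 active means activation above a cutoff set at the mean of all screened compounds plus 3 SD, cut at about 10% in these data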;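 further: 0% = DMSO wells and 100% = sodium butyrate wells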
DAX1 inh-2: DAX1 (NR0B1) inhibitors on StAR promoter, primary screen, cell-based, luminescence, SF-1 (NR5A1), full-length DAX-1; HEK293T StAR-luciferase reporter, SF-1/DAX-1 repression relief; inhibition, % at 6.8 µM; 370,000 compounds, 1.1% hits; AID 652010, 2013;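 active means inhibition above the mean over all tested compounds plus 3 SD, cut at about 3.6% in these data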;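 further: 0% = DAX-1 cells with DMSO and 100% = cells lacking DAX-1 with DMSO; higher inhibition means more luminescence from relief of DAX-1 repression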
ssDAF12 agonist: S. stercoralis DAF-12 nuclear receptor activators, primary screen, cell-based, luminescence, HEK293, GRIP1 co-expression, lit1-tk-luc. 370,000 compounds, 1% hits. HEK293 ssDAF-12/GRIP1 lit1-tk-luc reporter; % of 3 µM dafachronic acid response. Nuclear hormone receptor DAF-12 (Strongyloides stercoralis). activation, % at 6.8 µM. AID 652126, 2013;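 active means activation above the mean over all tested compounds plus 3 SD, cut at about 0.9% in these data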;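 further: 0% = DMSO-only wells and 100% = 3 µM delta7-dafachronic acid wells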
SMARCA2 act: SMARCA2 (BRM) function activators, primary screen, cell-based, luminescence, high throughput; MG213 cells, MMTV-luciferase reporter, dexamethasone, overnight; activation, % at 9.1 µM; 370,000 compounds, 1% hits; AID 652017, 2013; in the data active means activation above about 7.8%;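 further: 0% = vehicle wells and 100% = reference activator wells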
hcDAF-12 act: H. contortus DAF-12 nuclear receptor activators, primary screen, cell-based, luminescence, HEK293, lit1-tk-luc reporter. HEK293 hcDAF-12 lit1-tk-luc reporter; 0% DMSO, 100% Δ7-dafachronic acid. activation, % at 6.8 µM. 370,000 compounds, 1.4% hits;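 active means activation above the mean of all tested compounds plus 3 SD, cut at about 5.5% in these data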;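 further: 100% = response to 3 µM Δ7-dafachronic acid high control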
DAX1 inh confirm: DAX1 (NR0B1) inhibitors relieving SF-1 repression, confirmation, cell-based, luminescence, HEK293T, full-length DAX-1, SF-1 activated StAR promoter. 2,400 compounds, 87% hits. shares compounds with DAX1 inh-2. inhibition, % at 6.8 µM. HEK293T StAR-promoter luciferase reporter, SF-1/DAX-1 repression;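 active means inhibition above the average of every tested compound plus 3 SD, cut at about 3.8% in these data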;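 further: 0% = DAX-1 cells with DMSO and 100% = no DAX-1 control cells with DMSO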
SF1 AF2mut Luc: StAR reporter signal changes without DAX1, counter-screen for DAX1 inhibitor project, cell-based, luminescence, AF-2 mutant SF-1, transactivation. shares compounds with DAX1 inh-2. HEK293 StAR-luciferase, SF-1 AF2 mutant. inhibition, % at 6.8 µM. 2,400 compounds, 78% hits. AID 652136, 2013;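 active means inhibition above the mean of all tested compounds plus 3 SD, cut at about 3% in these data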;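 further: 0% = DAX-1 transfected cells with DMSO and 100% = cells without DAX-1 with DMSO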
SMARCA2 act conf: SMARCA2 (BRM) function activators, confirmation, cell-based, luminescence, triplicate; 3,500 compounds, 30% hits; AID 652260, 2013; shares compounds with SMARCA2 act; activation, % at 9.1 µM; MG213 cells, MMTV-luciferase with dexamethasone, overnight; MG213 cells expressing E1A, Rb sequestered; DMSO wells 0%, reference activator 100%;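 active means activation above its plate's cutoff, the mean activation of tested wells plus 3 SD, cut at about 7.9% in these data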
GAL4-VP16 Luc: GAL4-VP16 luciferase reporter activation, counter-screen for SMARCA2 (BRM) activator project, cell-based, pG5luc, luminescence, high throughput; shares compounds with SMARCA2 act; HEK293 GAL4-VP16 pG5luc reporter; scaled: DMSO wells 0%, SAHA wells 100%; 3,500 compounds, 41% hits; activation, % at 9.1 µM; AID 686939, 2013;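 active means activation above the solvent-only control well mean plus 3 SD, averaged across control plates, cut at about 5.2% in these data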
LXR ag: LXR agonists, Gal4 luciferase reporter, confirmation, counter-screen for hcDAF-12 agonist project, cell-based, luminescence, HEK293, H. contortus campaign; HEK293 Gal4-LXR tk-luc reporter, 24 h; normalized: DMSO 0%, positive control 100%; activation, % at 6.8 µM; shares compounds with hcDAF-12 act; 3,400 tested, under 10 active;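 active means mean percent activation of the reporter above a cutoff set as the average over tested compounds plus their standard deviation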
Target sequence (P55055 whole entry, looked up, the tested form may be a part): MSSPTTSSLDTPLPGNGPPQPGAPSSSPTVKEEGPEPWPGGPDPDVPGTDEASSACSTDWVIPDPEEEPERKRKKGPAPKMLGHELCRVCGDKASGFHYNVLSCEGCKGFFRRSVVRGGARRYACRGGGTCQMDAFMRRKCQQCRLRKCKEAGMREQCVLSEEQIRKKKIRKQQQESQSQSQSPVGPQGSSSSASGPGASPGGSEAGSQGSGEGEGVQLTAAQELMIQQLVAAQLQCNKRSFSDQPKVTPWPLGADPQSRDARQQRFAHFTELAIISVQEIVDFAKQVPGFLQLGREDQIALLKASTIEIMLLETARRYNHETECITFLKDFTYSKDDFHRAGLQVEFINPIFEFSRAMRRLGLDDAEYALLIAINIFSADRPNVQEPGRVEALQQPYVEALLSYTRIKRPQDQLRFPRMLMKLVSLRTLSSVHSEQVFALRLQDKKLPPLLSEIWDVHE
hcDAF12 ag: H. contortus DAF-12 receptor agonists, confirmation, cell-based, luminescence, HEK293, lit1-tk-luc, triplicate; shares compounds with hcDAF-12 act; HEK293 hcDAF-12 lit1-tk-luc reporter; % of Δ7-dafachronic acid response; activation, % at 6.8 µM; 3,400 compounds, 61% hits;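 active means mean activation across triplicate tests above the threshold derived from the earlier primary screen, cut at about 5.5% in these data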;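 further: 0% = DMSO only wells and 100% = 3 µM Δ7-dafachronic acid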
hgDAF12 conf: H. glycines DAF-12 receptor agonists, confirmation, cell-based, luminescence, HEK293, GAL4-LBD fusion; shares compounds with hgDAF12 agonist; HEK293 GAL4-hgDAF12 luciferase reporter, agonist mode; percent of butyrate response; activation, % at 6.8 µM; 3,300 compounds, 80% hits;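 active means mean activation over triplicate wells above the hit cutoff derived from the earlier primary screen, cut at about 11% in these data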;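 further: 0% = DMSO low control and 100% = 2 mM sodium butyrate high control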
LXRb DAF12 ctr: LXR agonists, Gal4 luciferase reporter, confirmation, counter-screen for hgDAF-12 agonist project, cell-based, luminescence, HEK293, H. glycines campaign | 3,300 tested, under 10 active | activation, % at 6.8 µM | 24 h | shares compounds with hgDAF12 agonist;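 active means mean activation of the triplicate above a set limit carried over from the primary screen, none filed active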
The depositor's hits bear a star; . = not tested or not shown.

SMILES	DAX1 inh-1	hgDAF12 agonist	DAX1 inh-2	ssDAF12 agonist	SMARCA2 act	hcDAF-12 act	DAX1 inh confirm	SF1 AF2mut Luc	hgDAF12 conf	LXRb DAF12 ctr	others
COc1ccc(/C=C/c2nc(-c3ccccc3O)n(-c3ccccc3)n2)cc1	1	-1	1	-1	-1	-1	.	.	.	.
O=C(Nc1ccc(C(=O)O)cc1)/C(=C\c1ccccc1)NC(=O)c1ccco1	-1	0	0	-1	-4	0	.	.	.	.
Cc1noc(C)c1C(=O)NNc1ccc(C(C)C)cc1	1	1	0	-1	-4	0	.	.	.	.
O=C(Nc1ccc(N2CCCCCC2)cc1)c1ccc[nH]1	1	15*	13*	1	7	7.3*	9.4*	5.8*	17*	1	LXR ag=2;hcDAF12 ag=10.0*
O=C(/C=C/c1ccccc1Cl)Nc1cccc(O)c1	-1	24*	5.8*	0	3	10*	17*	11*	20*	1	LXR ag=2;hcDAF12 ag=6.5*
NS(=O)(=O)c1ccc(N2N=C(c3ccccc3)CC2c2ccccc2)cc1 (configuration not stated)	0	3	-1	-1	-1	-1	.	.	.	.
O=C(O)c1cc(N/N=C/c2ccc3c(c2)OCCO3)ccc1Cl	-4	17*	4.6*	0	8	3	13*	6.0*	23*	1
CCCCOC(=O)c1ccc(NC(=O)COC(=O)CN2C(=O)NC3(CCCC3)C2=O)cc1	0	2	3	-1	1	2	.	.	.	.
CN(C)c1ccc2c(=O)c3ccccc3oc2n1	.	13*	7.8*	0	2	7.9*	13*	5.9*	22*	1	LXR ag=1;hcDAF12 ag=8.4*
CCOc1ccc(OCCN2C(=O)c3ccccc3C2=O)cc1	1	-2	0	-1	-2	-2	.	.	.	.
Cc1nc2oc3ccccc3c(=O)c2cc1C(=O)O	0	0	0	-1	0	0	.	.	.	.
Cc1cc(C)cc(NC(=O)c2cc(Cl)sc2Cl)c1	-1	2	0	-1	-1	-2	.	.	.	.
CCCOC(=O)Nc1ccc(N2CCCCC2)cc1	1	15*	5.3*	1	6	5	16*	5.8*	14*	1
Cc1ccc(NC(=O)C2COc3ccccc3O2)c(C)c1 (configuration not stated)	3	7	0	-1	4	3	.	.	.	.
COCCCNc1ccn2nc(-c3ccc(Cl)cc3)cc2n1	.	14*	7.3*	0	-1	8.0*	10*	7.3*	21*	1	LXR ag=1;hcDAF12 ag=6.5*
O=C(Nc1ccc2c(c1)OCCO2)C1C(c2ccccc2)=Nc2ccccc2N1C(=O)c1cccnc1 (configuration not stated)	.	20*	13*	0	3	11*	20*	7.9*	12*	1	LXR ag=2;hcDAF12 ag=7.1*
CCN(C(=O)COC(=O)CCCOc1ccc(Cl)cc1C)c1c(N)n(Cc2ccccc2)c(=O)[nH]c1=O	4	3	-2	-1	1	0	.	.	.	.
C=CCNc1nc(-c2ccc3c(c2)OCCO3)cs1	2	20*	14*	1.1*	1	6.7*	16*	7.4*	18*	1	LXR ag=2;hcDAF12 ag=7.5*
COc1cccc2[nH]c(-c3ccccn3)nc12	.	18*	7.2*	1	3	6.4*	8.6*	5.6*	16*	1
O=C(NNC(=O)c1ccc2nc[nH]c2c1)c1ccccc1	0	-1	0	-2	-3	-1	.	.	.	.
O=C(Nc1ccccc1)c1ccc2ccccc2n1	5.6*	19*	5.4*	1.9*	2	18*	13*	9.8*	22*	1	LXR ag=1;hcDAF12 ag=16*
Cc1ccc2oc(-c3cccc(N)c3)nc2c1	0	23*	6.4*	2.5*	4	14*	16*	8.2*	23*	1	LXR ag=1;hcDAF12 ag=10*
